The results in this text go back to PubChem BioAssay (NCI).

This is part of a sample that, as a whole, favours compounds with a hit. Of some 83,000 tested, about 20% had one in any assay.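 The test compound was applied at a single concentration to cells in 96-well plates for 48 hours, and percent growth was recorded.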 A number with no mark means an inactive call. Activity calls are given as the source filed them. Rule for the calls: active = growth percent below 10; inactive = the rest.

Test systems include SR leukemia; RPMI-8226 leukemia; OVCAR-8 ovarian; OVCAR-5 ovarian; OVCAR-4 ovarian; SK-OV-3 ovarian; IGROV1 ovarian; OVCAR-3 ovarian; HS 578T breast; NCI/ADR-RES ovarian; T-47D breast; BT-549 breast; MDA-MB-435 melanoma; SW-620 colon; MCF7 breast; HCT-116 colon; HCC-2998 colon; KM12 colon.
Holding throughout (assay): NCI-60 one-dose screen, 48 h (100 = growth as untreated, 0 = no growth, -100 = all killed)
Settings in all cases: 10 µM

As for `Cc1cc(Cl)ccc1Nc1nc(C(F)(F)F)ccc1C(=O)N/N=C/c1ccccc1Cl`, the growth in the assay with SR leukemia was 66%; in the assay on RPMI-8226 leukemia it was 50.5%; with OVCAR-8 ovarian, 21.7%; in the assay on OVCAR-5 ovarian it was 30.8%; with OVCAR-4 ovarian it was 29.2%; in the assay with SK-OV-3 ovarian, 10.4%. Also, the growth is 21.6% with IGROV1 ovarian; 16.3% with OVCAR-3 ovarian; 17.4% in the assay on HS 578T breast; 8.31% (active) with NCI/ADR-RES ovarian; 22% in the assay with T-47D breast; -12.1% (active) with BT-549 breast. Besides, the growth was 16.4% in the assay with MDA-MB-435 melanoma; 19.9% with SW-620 colon; 16.2% in the assay with MCF7 breast; 7.23% (active) in the assay on HCT-116 colon; 16.7% in the assay with HCC-2998 colon; 14.8% in the assay with KM12 colon.

Consider `O=C(Cn1ccc(=O)[nH]c1=O)c1ccc([N+](=O)[O-])o1`, for which the growth was 73.9% in the assay with SR leukemia; 65.5% with RPMI-8226 leukemia; 103% in the assay with OVCAR-8 ovarian; 114% in the assay on OVCAR-5 ovarian; 97.9% in the assay on OVCAR-4 ovarian; 112% with SK-OV-3 ovarian. Further, the growth is 123% in the assay on IGROV1 ovarian; 96.9% in the assay on OVCAR-3 ovarian; 116% with HS 578T breast; 107% in the assay with NCI/ADR-RES ovarian; 80.4% in the assay on T-47D breast; 99.4% in the assay on BT-549 breast. For the same compound, the growth was 97.1% in the assay on MDA-MB-435 melanoma; 102% in the assay on SW-620 colon; 38.2% in the assay with MCF7 breast; 88.7% with HCT-116 colon; 111% in the assay with HCC-2998 colon; 83.9% in the assay on KM12 colon.

Take `Nc1ncc(-c2ccc(C(F)(F)F)cc2)c(NC2CCCCCC2)n1`: the growth is 60.3% in the assay on SR leukemia; -8.42% (active) in the assay on RPMI-8226 leukemia; 19.4% with OVCAR-8 ovarian; 53% with OVCAR-5 ovarian; 20% in the assay with OVCAR-4 ovarian; 76.1% in the assay on SK-OV-3 ovarian. Moreover, the growth in the assay on IGROV1 ovarian was 58.6%; with OVCAR-3 ovarian, 14.5%; in the assay with HS 578T breast, 38.4%; in the assay on NCI/ADR-RES ovarian it was 56.9%; in the assay with T-47D breast it was 20.5%; in the assay on BT-549 breast it was 48.3%. The growth is 37.1% with MDA-MB-435 melanoma; 37.4% with SW-620 colon; 25% in the assay with MCF7 breast; 26.3% in the assay on HCT-116 colon; 35.1% in the assay on HCC-2998 colon; 31.6% in the assay on KM12 colon.

As for `CCN(Cc1ccccc1)C1CCN(Cc2cc(Br)ccc2O)CC1`, the growth with SR leukemia was 7.57% (active); in the assay with RPMI-8226 leukemia, 21.9%; in the assay on OVCAR-8 ovarian, 59.9%; in the assay on OVCAR-5 ovarian, 68.1%; in the assay on OVCAR-4 ovarian, 36.9%; in the assay on SK-OV-3 ovarian, 76.9%. In addition, the growth in the assay on IGROV1 ovarian was 44.6%; in the assay with OVCAR-3 ovarian, 51.8%; in the assay on HS 578T breast, 56.6%; in the assay on NCI/ADR-RES ovarian, 36.1%; in the assay on T-47D breast, 44.3%; with BT-549 breast it was 80.6%. Further, the growth in the assay with MDA-MB-435 melanoma is 52.1%; with SW-620 colon, 63.7%; in the assay with MCF7 breast, 46.5%; in the assay with HCT-116 colon it was 38.7%; with HCC-2998 colon it was 2.04% (active); in the assay with KM12 colon, 51.3%.

In the case of `CCc1ccc(-c2nnc(COc3ccc(-c4nc5ccccc5[nH]4)cc3OC)o2)cc1`, the growth was -8.81% (active) with SR leukemia; 52.1% with RPMI-8226 leukemia; 40.9% with OVCAR-8 ovarian; 96.6% in the assay on OVCAR-5 ovarian; -36.2% (active) in the assay with OVCAR-4 ovarian; 100% in the assay with SK-OV-3 ovarian. For the same compound, the growth was 53.6% in the assay on IGROV1 ovarian; 4.63% (active) in the assay on OVCAR-3 ovarian; 14.4% with HS 578T breast; 69.2% in the assay on NCI/ADR-RES ovarian; 87.9% with T-47D breast; 51.7% with BT-549 breast. Besides, the growth with MDA-MB-435 melanoma is 56.7%; in the assay with SW-620 colon, 58.1%; with MCF7 breast it was 33.5%; with HCT-116 colon, 28.9%; with HCC-2998 colon, 81.6%; in the assay on KM12 colon, 58%.

With `CC(=O)OCC(COC(C)=O)(COC(C)=O)COC(C)=O`, the growth in the assay with SR leukemia is 86.6%; in the assay with RPMI-8226 leukemia, 97.6%; in the assay with OVCAR-8 ovarian, 103%; with OVCAR-5 ovarian, 102%; in the assay on OVCAR-4 ovarian it was 112%; with SK-OV-3 ovarian it was 99.6%. The growth in the assay on IGROV1 ovarian is 104%; with OVCAR-3 ovarian it was 103%; in the assay with HS 578T breast, 101%; in the assay on NCI/ADR-RES ovarian it was 106%; with T-47D breast it was -11.3% (active); in the assay with BT-549 breast it was 112%. For the same compound, the growth in the assay with MDA-MB-435 melanoma is 111%; with SW-620 colon it was 108%; in the assay on MCF7 breast, 93.8%; with HCT-116 colon it was 111%; in the assay with HCC-2998 colon, 101%; in the assay on KM12 colon, 102%.

Regarding `COc1cccc(C(=O)NNc2nc(N3CCOCC3)nc(N3CCN(C(c4ccccc4)c4ccccc4)CC3)n2)c1`, the growth with SR leukemia is 65.6%; in the assay on RPMI-8226 leukemia, 71.2%; in the assay with OVCAR-8 ovarian, 82.5%; in the assay with OVCAR-5 ovarian, 94.1%; with OVCAR-4 ovarian, 73.4%; with SK-OV-3 ovarian, 73.7%. The growth is 67.4% in the assay on IGROV1 ovarian; 74.6% in the assay on OVCAR-3 ovarian; 80.1% with HS 578T breast; 84.3% in the assay on NCI/ADR-RES ovarian; 59.2% with T-47D breast; 87.9% in the assay with BT-549 breast. Besides, the growth with MDA-MB-435 melanoma was 96.8%; in the assay on SW-620 colon it was 96.5%; in the assay with MCF7 breast, 79.8%; with HCT-116 colon it was 85.4%; in the assay with HCC-2998 colon, 100%; in the assay on KM12 colon, 77.7%.

Consider `CC(C)C[C@H](NC(=O)Cn1ccc(Nc2ccccc2)cc1=O)B(O)O`, for which the growth is 4.14% (active) in the assay on SR leukemia; 1.74% (active) in the assay on RPMI-8226 leukemia; 54.4% in the assay with OVCAR-8 ovarian; 33.9% with OVCAR-5 ovarian; 47.5% with OVCAR-4 ovarian; 51.7% in the assay with SK-OV-3 ovarian. The growth in the assay with IGROV1 ovarian is 53.4%; in the assay with OVCAR-3 ovarian it was -45.4% (active); in the assay on HS 578T breast it was 28.9%; in the assay on NCI/ADR-RES ovarian it was 111%; with T-47D breast, -4.25% (active); in the assay with BT-549 breast, 9.01% (active). Also, the growth in the assay on MDA-MB-435 melanoma is -85.4% (active); in the assay on SW-620 colon it was 15%; in the assay on MCF7 breast, 28.2%; in the assay on HCT-116 colon, -6.59% (active); in the assay with HCC-2998 colon, 9.37% (active); in the assay with KM12 colon it was 36.1%.

As for `COc1ccc(S(=O)(=O)Nc2ccc(OCc3nnc(-c4ccc(Cl)cc4)o3)c(F)c2)cc1`, the growth in the assay with SR leukemia is 18.4%; in the assay with RPMI-8226 leukemia, 31.6%; with OVCAR-8 ovarian, 60.4%; with OVCAR-5 ovarian it was 98.5%; in the assay on OVCAR-4 ovarian, 45.5%; in the assay with SK-OV-3 ovarian, 78.8%. Besides, the growth with IGROV1 ovarian was 79.4%; in the assay with OVCAR-3 ovarian, 71.8%; with HS 578T breast it was 86.3%; in the assay on NCI/ADR-RES ovarian, 45.7%; in the assay on T-47D breast it was 9.53% (active); in the assay on BT-549 breast it was 55%. In addition, the growth is 64% with MDA-MB-435 melanoma; 84.5% in the assay with SW-620 colon; 42.8% with MCF7 breast; 54.6% with HCT-116 colon; 74.2% in the assay on HCC-2998 colon; 56.3% with KM12 colon.
